# Screens from PubChem.
# SMARCA2 act: increases SMARCA2 function in MMTV reporter cells; actives 1% (n = 370,000); AID 652017; MG213 cells, MMTV-luciferase reporter, dexamethasone, overnight; activation, % at 9.1 µM; in the data active = activation above about 7.8%;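 note: 0% = vehicle wells and 100% = reference activator wells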
# DAX1 inh-1: DAX1 (NR0B1) inhibition, primary screen; actives 1.1% (n = 370,000); AID 652010; inhibition, % at 6.8 µM; HEK293T StAR-luciferase reporter, SF-1/DAX-1 repression relief;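 active = inhibition above the mean over all tested compounds plus 3 SD, cut at about 3.6% in these data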;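 note: 0% = DAX-1 cells with DMSO and 100% = cells lacking DAX-1 with DMSO; higher inhibition means more luminescence from relief of DAX-1 repression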
# ssDAF-12 act: activators of S. stercoralis DAF-12 nuclear receptor. AID 652126. actives 1% (n = 370,000). HEK293 ssDAF-12/GRIP1 lit1-tk-luc reporter, luminescence; % of 3 µM dafachronic acid response. activation, % at 6.8 µM;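 active = activation above the mean over all tested compounds plus 3 SD, cut at about 0.9% in these data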;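 note: 0% = DMSO-only wells and 100% = 3 µM delta7-dafachronic acid wells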
# hgDAF12 agonist: hgDAF-12 agonism, primary luciferase screen; HEK293 GAL4-hgDAF12 UAS-luciferase reporter, agonist luminescence; normalized to butyrate control; activation, % at 6.8 µM; actives 1.8% (n = 370,000); AID 687014;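 active = activation above a cutoff set at the mean of all screened compounds plus 3 SD, cut at about 10% in these data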;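 note: 0% = DMSO wells and 100% = sodium butyrate wells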
# hcDAF12 agonist: activates DAF-12 receptor from parasite H. contortus; HEK293 hcDAF-12 lit1-tk-luc reporter, luminescence; 0% DMSO, 100% Δ7-dafachronic acid; activation, % at 6.8 µM; actives 1.4% (n = 370,000);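 active = activation above the mean of all tested compounds plus 3 SD, cut at about 5.5% in these data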;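 note: 100% = response to 3 µM Δ7-dafachronic acid high control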
# DAX1 inh-2: inhibitors of human orphan nuclear receptor DAX1 (NR0B1) | P51843 | HEK293 Gal4-DAX1 luciferase reporter, luminescence | inhibition, % at 6.75 µM | actives 0.99% (n = 340,000) | AID 504766;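 active = inhibition above the mean over all tested compounds plus 3 SD, cut at about 4.2% in these data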;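 note: 0% = DAX1-transfected cells with DMSO and 100% = empty-vector control cells with DMSO; inhibition shows as a rise in luminescence from relieved DAX1 repression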
# Target sequence (P51843 207-470 limits assumed): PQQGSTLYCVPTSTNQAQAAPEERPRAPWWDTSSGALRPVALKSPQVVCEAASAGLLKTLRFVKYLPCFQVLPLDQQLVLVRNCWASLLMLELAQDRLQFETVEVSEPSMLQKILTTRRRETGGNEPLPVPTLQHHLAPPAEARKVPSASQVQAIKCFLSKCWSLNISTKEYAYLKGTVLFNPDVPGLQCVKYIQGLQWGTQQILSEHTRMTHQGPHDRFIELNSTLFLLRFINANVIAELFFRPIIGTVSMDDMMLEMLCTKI
# DAX1 inh confirm: confirmation of human DAX1 (NR0B1) inhibitors. shares compounds with DAX1 inh-1. HEK293T StAR-promoter luciferase reporter, SF-1/DAX-1 repression. inhibition, % at 6.8 µM. actives 87% (n = 2,400). AID 652134;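 active = inhibition above the average of every tested compound plus 3 SD, cut at about 3.8% in these data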;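 note: 0% = DAX-1 cells with DMSO and 100% = no DAX-1 control cells with DMSO; active compounds raise luminescence by relieving repression of the StAR reporter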
# SF1 mutant ctr: counter-screen for DAX1 inhibitors: nonselective inhibitors with SF-1 AF2 mutant. inhibition, % at 6.8 µM. actives 78% (n = 2,400). AID 652136. HEK293 StAR-luciferase, luminescence. shares compounds with DAX1 inh-1;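 active = inhibition above the mean of all tested compounds plus 3 SD, cut at about 3% in these data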;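 note: 0% = DAX-1 transfected cells with DMSO and 100% = cells without DAX-1 with DMSO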
# SMARCA2 conf: confirmation of SMARCA2 (BRM) function activators; activation, % at 9.1 µM; shares compounds with SMARCA2 act; MG213 cells, MMTV-luciferase with dexamethasone, luminescence, overnight; MG213 cells expressing E1A, Rb sequestered; DMSO wells 0%, reference activator 100%; actives 30% (n = 3,500); AID 652260;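 active = activation above its plate's cutoff, the mean activation of tested wells plus 3 SD, cut at about 7.9% in these data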
# GAL4-VP16 Luc: activates GAL4-VP16 luciferase, flagging SMARCA2 activator hits; shares compounds with SMARCA2 act; HEK293 GAL4-VP16 pG5luc reporter, luciferase luminescence; scaled: DMSO wells 0%, SAHA wells 100%; activation, % at 9.1 µM; actives 41% (n = 3,500); AID 686939;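 active = activation above the solvent-only control well mean plus 3 SD, averaged across control plates, cut at about 5.2% in these data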
# LXR ag: counter-screen for hcDAF-12 agonists: agonists of human LXR-beta; activation, % at 6.8 µM; HEK293 Gal4-LXR tk-luc reporter, luminescence, 24 h; normalized: DMSO 0%, positive control 100%; shares compounds with hcDAF12 agonist; 3,400 tested, under 10 active;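 active = mean percent activation of the reporter above a cutoff set as the average over tested compounds plus their standard deviation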
# Target sequence (P55055 whole entry, looked up, the tested form may be a part): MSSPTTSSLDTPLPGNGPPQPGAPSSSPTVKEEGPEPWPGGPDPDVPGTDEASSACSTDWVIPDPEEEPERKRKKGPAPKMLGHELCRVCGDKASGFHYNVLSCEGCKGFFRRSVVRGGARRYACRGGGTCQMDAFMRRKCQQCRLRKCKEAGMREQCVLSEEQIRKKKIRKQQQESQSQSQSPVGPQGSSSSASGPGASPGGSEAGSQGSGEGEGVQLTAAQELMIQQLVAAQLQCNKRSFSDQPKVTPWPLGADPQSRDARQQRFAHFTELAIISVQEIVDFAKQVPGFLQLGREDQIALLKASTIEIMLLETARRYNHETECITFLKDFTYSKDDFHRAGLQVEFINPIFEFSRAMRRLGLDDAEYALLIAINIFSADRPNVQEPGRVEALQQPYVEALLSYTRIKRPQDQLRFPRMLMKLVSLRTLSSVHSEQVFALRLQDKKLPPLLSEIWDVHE
# hcDAF12 conf: hcDAF-12 agonism, confirmation assay; shares compounds with hcDAF12 agonist; HEK293 hcDAF-12 lit1-tk-luc reporter, luminescence; % of Δ7-dafachronic acid response; activation, % at 6.8 µM; actives 61% (n = 3,400);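 active = mean activation across triplicate tests above the threshold derived from the earlier primary screen, cut at about 5.5% in these data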;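 note: 0% = DMSO only wells and 100% = 3 µM Δ7-dafachronic acid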
# hgDAF12 conf: confirmation of H. glycines DAF-12 agonists; shares compounds with hgDAF12 agonist; HEK293 GAL4-hgDAF12 luciferase reporter, agonist mode; percent of butyrate response; activation, % at 6.8 µM; actives 80% (n = 3,300);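 active = mean activation over triplicate wells above the hit cutoff derived from the earlier primary screen, cut at about 11% in these data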;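 note: 0% = DMSO low control and 100% = 2 mM sodium butyrate high control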
# LXR ag 2: counter-screen for DAF-12 agonists: agonists of human LXR-beta; shares compounds with hgDAF12 agonist; HEK293 Gal4-LXR luciferase reporter, 24 h; activation, % at 6.8 µM; 3,300 tested, under 10 active; AID 743051;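 active = mean activation of the triplicate above a set limit carried over from the primary screen, none filed active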
# The depositor's hits bear a star; · = no result given. An excerpt weighted towards active compounds, which were near 4.8% of everything screened.
SMILES,SMARCA2 act,DAX1 inh-1,ssDAF-12 act,hgDAF12 agonist,hcDAF12 agonist,DAX1 inh-2,DAX1 inh confirm,SF1 mutant ctr,hgDAF12 conf,LXR ag 2,others
c1ccc(-c2noc(-c3ccc4c(c3)OCO4)n2)cc1,5,5.0*,1.2*,22*,6.3*,4,18*,7.7*,19*,1,
N#CCSCC(=O)Nc1ccccc1,0,1,-1,1,1,1,·,·,·,·,
CN(C(=O)C1CCN(c2cncnc2)CC1)C1CCCCC1,3,-1,-1,1,-1,·,·,·,·,·,
CC(C)Oc1ccc(C(=O)NC2=NCCS2)cc1,4,9.9*,0,22*,7.5*,0,14*,8.1*,·,·,LXR ag=1;hcDAF12 conf=4
O=C(CCn1nnc2ccccc21)N1CCN(c2cccc(C(F)(F)F)c2)CC1,-7,-1,-1,2,-4,·,·,·,·,·,
CN(C)CCCNC(=O)c1c(N)[nH]c(C(=O)c2ccc(Br)cc2)c1-c1ccc(Br)cc1,-4,3,-1,0,0,·,·,·,·,·,
CCOC(=O)N1CCN(C(=O)c2ccc3nc(N4CCC(C)CC4)sc3c2)CC1,-2,-1,-2,0,-1,-2,·,·,·,·,
Cc1ccc(/C(N)=N/OC(=O)c2cccs2)cc1,-1,6.5*,1.0*,21*,12*,2,5.9*,5.1*,17*,1,LXR ag=1;hcDAF12 conf=5
CC(C)CCNC(=O)C1CCN(c2cncnc2)CC1,2,0,-1,4,1,·,·,·,·,·,
COc1ccc2c(c1)CN1C(=O)N(Cc3ccc(F)cc3)S(=O)(=O)CC21 (configuration not stated),-2,0,-1,1,0,·,·,·,·,·,
Cc1cc(C(=O)Nc2nc(C)c(C(=O)N(C)C)s2)ccc1[N+](=O)[O-],4,4.6*,0,14*,3,1,13*,5.4*,11*,1,
C(=C\c1nc(-c2ccccc2)no1)/c1ccccc1,8.9*,5.9*,0,17*,5.8*,3,17*,6.7*,23*,1,SMARCA2 conf=9.3*;GAL4-VP16 Luc=9.1*
COc1ccc(-c2cc(C(=O)NCC3CCCO3)on2)cc1OC (configuration not stated),-4,0,-1,1,1,0,·,·,·,·,
O=c1c2c(nc3cc(-c4cccc(Cl)c4)[nH]n13)CCC2,10*,5.5*,1,15*,5,2,16*,6.7*,14*,1,SMARCA2 conf=16*;GAL4-VP16 Luc=13*
CC(C)c1ccc(/C=N/Nc2ccc(C(=O)O)cc2)cc1,-4,-1,-2,-9,-2,-6,·,·,·,·,
Cc1ccc(C(=O)Oc2oc(-c3ccco3)nc2C=Nc2ccc(Cl)cc2)cc1,8.0*,4.6*,1,9,8.3*,0,7.9*,4.7*,·,·,SMARCA2 conf=2;GAL4-VP16 Luc=20*;LXR ag=1;hcDAF12 conf=3
O=C(CCc1nc2ccccc2c(=O)[nH]1)NCc1ccccn1,-4,0,-1,3,-1,1,·,·,·,·,
CCOC(=O)c1sc2nc3c(cc2c1N)COC(C)(CC)C3 (configuration not stated),1,4.8*,0,14*,9.3*,2,14*,6.0*,18*,1,LXR ag=2;hcDAF12 conf=6.1*
Oc1ccccc1-c1cc(-c2ccccc2Cl)[nH]n1,3,8.6*,4.0*,25*,19*,1,19*,11*,27*,1,LXR ag=2;hcDAF12 conf=15*
O=C(Nc1ccccc1)OCCc1ccccn1,7,9.3*,-1,14*,4,5.8*,7.4*,4.2*,11*,1,
COc1cccc(NC(=O)Nc2ccc3c(c2)nc(C)n3C)c1,5,4.7*,0,20*,5.7*,-2,12*,7.8*,15*,1,
CN1C/C(=C/c2ccccc2)N2C(=O)C[C@@H](c3ccccc3)N=C12,-2,0,-2,-5,-4,·,·,·,·,·,
O=C(CSc1nc2ccccc2nc1N1CCCCC1)NCc1ccc(Cl)cc1Cl,8,0,-1,2,0,·,·,·,·,·,
Cc1c(C(=O)NC2CCOC2)oc2c(F)cccc12 (configuration not stated),7,5.7*,0,14*,5,3,6.4*,3.3*,13*,0,
CCOC(=O)Nc1ccc(S(=O)(=O)N2CCC(c3nc4ccccc4[nH]3)CC2)cc1,-2,-1,-1,-1,-1,1,·,·,·,·,
CC(C)c1ccc(C2OCCCO2)cc1,-3,0,-1,-3,0,-1,·,·,·,·,
O=C(O)c1ccc(N/N=C/c2ccc(-c3ccccc3)cc2)cc1,0,7.7*,1.3*,13*,7.6*,5.5*,19*,8.5*,·,·,LXR ag=1;hcDAF12 conf=6.2*
O=C(NC1=NCCS1)c1sc2ccccc2c1Cl,4,4.7*,1.1*,21*,11*,1,12*,7.4*,15*,1,LXR ag=1;hcDAF12 conf=9.7*
CCCc1[nH]n(-c2ccc(F)cc2)c(=O)c1C=NCC1CCCO1 (configuration not stated),0,-1,-2,1,0,0,·,·,·,·,
CC1(C)c2ccccc2-c2nc3ccccc3cc2C1O (configuration not stated),-3,0,0,4,4,1,·,·,·,·,
